{"source": "the supplement of paper PMC8728848", "binders": {"B1": {"name": "HHL-2 (Homo sapiens), P07307 (protein)", "chain": "MAKDFQDIQQLSSEENDHPFHQGEGPGTRRLNPRRGNPFLKGPPPAQPLAQRLCSMVCFSLLALSFNILLLVVICVTGSQSEGHRGAQLQAELRSLKEAFSNFSSSTLTEVQAISTHGGSVGDKITSLGAKLEKQQQDLKADHDALLFHLKHFPVDLRFVACQMELLHSNGSQRTCCPVNWVEHQGSCYWFSHSGKAWAEAEKYCQLENAHLVVINSWEEQKFIVQHTNPFNTWIGLTDSDGSWKWVDGTDYRHNYKNWAVTQPDNWHGHELGGSEDCVEVQPDGRWNDDFCLQVYRWVCEKRRNATGEVA"}}, "assay_in_all_cases": "glycan array binding signal (z-score within array); higher = stronger binding", "details_in_all_cases": "glycan notation: IUPAC condensed, linker removed", "key": {"[1]": {"target": "Fuc(a1-2)Gal(b1-3)GlcNAc(b1-2)Man(a1-3)[Fuc(a1-2)Gal(b1-3)GlcNAc(b1-2)Man(a1-6)]Man(b1-4)GlcNAc(b1-4)GlcNAc", "summary_of_the_method": "(§1)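 The binding signal is a Z-score computed within each array. Data were drawn from 3228 arrays in the Consortium for Functional Glycomics database, restricted to those with a known protein sequence. Scores were averaged over arrays of the same protein sequence at different concentrations or buffers, and over linkers, and negative values can be taken as non-binding.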"}, "[2]": {"target": "Fuc(a1-2)Gal(b1-4)[Fuc(a1-3)]GlcNAc(b1-2)Man(a1-3)[Fuc(a1-2)Gal(b1-4)[Fuc(a1-3)]GlcNAc(b1-2)Man(a1-6)]Man(b1-4)GlcNAc(b1-4)GlcNAc", "summary_of_the_method": "as §1"}, "[3]": {"target": "Fuc(a1-2)[GalNAc(a1-3)]Gal(b1-4)GlcNAc", "summary_of_the_method": "as §1"}, "[4]": {"target": "Fuc(a1-3)[Gal(b1-4)]GlcNAc(b1-4)Gal(b1-4)[Fuc(a1-3)]GlcNAc", "summary_of_the_method": "as §1"}, "[5]": {"target": "Fuc(a1-3)[Gal3S(b1-4)]Glc6S", "summary_of_the_method": "as §1"}, "[6]": {"target": "Fuc(a1-3)[GalNAc(b1-4)]GlcNAc", "summary_of_the_method": "as §1"}, "[7]": {"target": "Fuc(a1-3)[Neu5Ac(a2-3)]Gal(b1-4)GlcNAc(b1-3)GalNAc", "summary_of_the_method": "as §1"}, "[8]": {"target": "Gal(b1-3)GalNAc(a1-3)[Fuc(a1-2)]Gal(b1-4)GlcNAc", "summary_of_the_method": "as §1"}, "[9]": {"target": "Gal(b1-3)[Fuc(a1-4)]GlcNAc(b1-2)Man(a1-3)[Gal(b1-3)[Fuc(a1-4)]GlcNAc(b1-2)Man(a1-6)]Man(b1-4)GlcNAc(b1-4)GlcNAc", "summary_of_the_method": "as §1"}, "Gal(b1-4)Glc6S": {"target": "Gal(b1-4)Glc6S", "summary_of_the_method": "as §1"}, "[10]": {"target": "Gal(b1-4)GlcNAc(b1-3)Gal(b1-3)GlcNAc", "summary_of_the_method": "as §1"}, "[11]": {"target": "Gal(b1-4)GlcNAc(b1-3)Gal(b1-4)GlcNAc", "summary_of_the_method": "as §1"}, "[12]": {"target": "Gal(b1-4)GlcNAc(b1-3)[GlcNAc(b1-6)]Gal(b1-4)GlcNAc", "summary_of_the_method": "as §1"}, "Gal6S(b1-4)GlcNAc6S": {"target": "Gal6S(b1-4)GlcNAc6S", "summary_of_the_method": "as §1"}, "[13]": {"target": "GalNAc(b1-4)GlcNAc(b1-2)Man(a1-3)[GalNAc(b1-4)GlcNAc(b1-2)Man(a1-6)]Man(b1-4)GlcNAc(b1-4)GlcNAc", "summary_of_the_method": "as §1"}, "GlcA(b1-3)GlcNAc": {"target": "GlcA(b1-3)GlcNAc", "summary_of_the_method": "as §1"}, "[14]": {"target": "GlcNAc(b1-2)Man(a1-3)[GlcNAc(b1-2)Man(a1-6)]Man(b1-4)GlcNAc(b1-4)GlcNAc", "summary_of_the_method": "as §1"}, "[15]": {"target": "GlcNAc(b1-4)GlcNAc(b1-4)GlcNAc", "summary_of_the_method": "as §1"}, "GlcNAc(b1-6)GalNAc": {"target": "GlcNAc(b1-6)GalNAc", "summary_of_the_method": "as §1"}, "Man(a1-2)Man(a1-3)Man": {"target": "Man(a1-2)Man(a1-3)Man", "summary_of_the_method": "as §1"}, "[16]": {"target": "Neu5Ac(a2-3)Gal(b1-4)GlcNAc(b1-2)Man(a1-3)[GlcNAc(b1-2)Man(b1-4)GlcNAc(b1-2)Man(a1-6)]Man(b1-4)GlcNAc(b1-4)GlcNAc", "summary_of_the_method": "as §1"}, "[17]": {"target": "Neu5Ac(a2-3)Gal(b1-4)GlcNAc(b1-3)Gal(b1-3)GlcNAc", "summary_of_the_method": "as §1"}, "[18]": {"target": "Neu5Ac(a2-3)Gal(b1-4)GlcNAc6S", "summary_of_the_method": "as §1"}, "[19]": {"target": "Neu5Ac(a2-3)Gal(b1-4)[Fuc(a1-3)]GlcNAc6S", "summary_of_the_method": "as §1"}, "[20]": {"target": "Neu5Ac(a2-3)[Neu5Ac(a2-6)]GalNAc", "summary_of_the_method": "as §1"}, "[21]": {"target": "Neu5Ac(a2-6)Gal(b1-4)GlcNAc(b1-2)Man(a1-3)[Gal(b1-4)GlcNAc(b1-2)Man(a1-6)]Man(b1-4)GlcNAc(b1-4)GlcNAc", "summary_of_the_method": "as §1"}, "[22]": {"target": "Neu5Ac(a2-6)Gal(b1-4)GlcNAc(b1-3)Gal(b1-4)GlcNAc", "summary_of_the_method": "as §1"}, "[23]": {"target": "Neu5Ac(a2-6)Gal(b1-4)GlcNAc6S", "summary_of_the_method": "as §1"}, "[24]": {"target": "Neu5Ac(a2-8)Neu5Ac(a2-8)Neu5Ac(a2-3)Gal(b1-4)Glc", "summary_of_the_method": "as §1"}, "[25]": {"target": "Neu5Ac(a2-8)Neu5Ac(a2-8)Neu5Ac(a2-8)Neu5Ac(a2-3)[GalNAc(b1-4)]Gal(b1-4)Glc", "summary_of_the_method": "as §1"}}, "note": "Shown is part of a subset that was picked to be rich in the strongest signals."}
{"binder": "B1", "values": [{"measurement": "glycan array binding signal (z-score)", "setting": "[1]", "result": -0.497}, {"measurement": "glycan array binding signal (z-score)", "setting": "[2]", "result": 2.08}, {"measurement": "glycan array binding signal (z-score)", "setting": "[3]", "result": -0.68}, {"measurement": "glycan array binding signal (z-score)", "setting": "[4]", "result": -0.334}, {"measurement": "glycan array binding signal (z-score)", "setting": "[5]", "result": -0.68}, {"measurement": "glycan array binding signal (z-score)", "setting": "[6]", "result": -0.451}, {"measurement": "glycan array binding signal (z-score)", "setting": "[7]", "result": 6.72}, {"measurement": "glycan array binding signal (z-score)", "setting": "[8]", "result": -0.536}, {"measurement": "glycan array binding signal (z-score)", "setting": "[9]", "result": 0.043}, {"measurement": "glycan array binding signal (z-score)", "setting": "Gal(b1-4)Glc6S", "result": -0.52}, {"measurement": "glycan array binding signal (z-score)", "setting": "[10]", "result": -0.728}, {"measurement": "glycan array binding signal (z-score)", "setting": "[11]", "result": -0.474}, {"measurement": "glycan array binding signal (z-score)", "setting": "[12]", "result": -0.539}, {"measurement": "glycan array binding signal (z-score)", "setting": "Gal6S(b1-4)GlcNAc6S", "result": 3.54}, {"measurement": "glycan array binding signal (z-score)", "setting": "[13]", "result": 3.17}, {"measurement": "glycan array binding signal (z-score)", "setting": "GlcA(b1-3)GlcNAc", "result": -0.012}, {"measurement": "glycan array binding signal (z-score)", "setting": "[14]", "result": -0.677}, {"measurement": "glycan array binding signal (z-score)", "setting": "[15]", "result": 2.8}, {"measurement": "glycan array binding signal (z-score)", "setting": "GlcNAc(b1-6)GalNAc", "result": -0.738}, {"measurement": "glycan array binding signal (z-score)", "setting": "Man(a1-2)Man(a1-3)Man", "result": -0.028}, {"measurement": "glycan array binding signal (z-score)", "setting": "[16]", "result": 2.39}, {"measurement": "glycan array binding signal (z-score)", "setting": "[17]", "result": 3.56}, {"measurement": "glycan array binding signal (z-score)", "setting": "[18]", "result": -0.075}, {"measurement": "glycan array binding signal (z-score)", "setting": "[19]", "result": 0.012}, {"measurement": "glycan array binding signal (z-score)", "setting": "[20]", "result": -0.847}, {"measurement": "glycan array binding signal (z-score)", "setting": "[21]", "result": 0.34}, {"measurement": "glycan array binding signal (z-score)", "setting": "[22]", "result": -0.539}, {"measurement": "glycan array binding signal (z-score)", "setting": "[23]", "result": 2.18}, {"measurement": "glycan array binding signal (z-score)", "setting": "[24]", "result": 3.59}, {"measurement": "glycan array binding signal (z-score)", "setting": "[25]", "result": 0.721}]}
